Shown are actives, neighbours in structure and some others; about 12% of the full set was active somewhere.
SARS PLpro yeast – SARS-CoV PLP inhibition in yeast; 330,000 tested, 0.19% active; S. cerevisiae expressing SARS-CoV PLpro, growth rescue; Potency, µM (top dose mostly 32.9 µM), most hits filed as activators; AID 485353; calls by dose curve; note: nearly all actives have a fitted effect of over 55% in size
HCV inhibitor – inhibitors of hepatitis C virus infection; Huh7.5.1 HCVcc-Cre infection, luciferase reporter, 44 h; Potency, µM (highest dose often 41.8 µM), hits mostly inhibitors; 340,000 tested, 3.4% active
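Antiviral activity was scored by luciferase reporter output from cells infected with HCVcc-Cre (~0.5 moi) in presence of compound, 44 h infection period, cells seeded 1,000/well 4 h prior.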
NS1 function inh – influenza NS1 inhibition; Potency, µM (titrated, usually from 46.1 µM); 270,000 tested, 0.4% active; AID 2326; calls by dose curve; note: actives are rising curves; nearly all actives have a fitted effect of over 50% in size
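Read-out: OD600 growth recovery of NS1-expressing budding yeast. Cells grown overnight at 30C in -URA glucose medium, washed, resuspended and diluted 1:100 in 2% galactose assay medium, pH 6.0. Same strain lacking NS1 served as positive control.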
AMA1-RON2 inh – AMA1-RON2 (P. falciparum) interaction inhibition; AlphaScreen AMA1-biotinylated RON2 peptide binding; Potency, µM (series often up to 58.2 µM), usual class: inhibitors; 360,000 tested, 0.2% active; note: nearly all actives have a fitted effect of over 45% in size
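AMA1 (3D7) with his tag at 25 nM final met compounds first, then biotinylated RON2 peptide at 25 nM; detection used donor plus acceptor beads, 10 µg/mL apiece, read by AlphaScreen after 30 min at room temperature.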
Pf growth 48h – inhibits P. falciparum growth in the first generation, 48 h; P. falciparum luciferase growth in erythrocytes, 48 h; Potency, µM (highest dose often 28.7 µM), usual class: inhibitors; 310,000 tested, 5.9% active; AID 504832
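A one-generation exposure of luciferase-tagged malaria parasites in RPMI 1640/Albumax erythrocyte culture, 37 C and 5% CO2. Inhibition is inferred from decreased luminescence after adding detection reagent.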
Pf growth 96h – P. falciparum growth inhibition at 96 hour, primary screen for plastid delayed-death inhibitors. Potency, µM (highest dose often 28.7 µM), actives largely listed as inhibitors. 320,000 tested, 6.9% active. P. falciparum luciferase reporter growth, 96 h
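Two parasite generations (96 h, 37 C, 5% CO2) of compound exposure in infected erythrocytes (0.05% parasitemia, 2% hematocrit). Luciferase-reporter P. falciparum; decreased luminescence indicates inhibited growth, aimed at apicoplast-acting delayed death.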
Numbers stand for hits; i = inactive; ? = inconclusive; nt = no result given; [ ] = another dose, or the depositor's remark. Unless noted, calls come from the whole dose curve; as a rule, active = well fitted curve in the direction sought with a large enough effect; inconclusive = small, poorly fitted or top-dose-only effect, or another doubt; inactive = no such curve, though single readings can be large; an effect the other way counts as inactive or inconclusive.

SMILES	SARS PLpro yeast	HCV inhibitor	NS1 function inh	AMA1-RON2 inh	Pf growth 48h	Pf growth 96h
CCc1ccc2c(CN3CCN(S(=O)(=O)c4cccs4)CC3)cc(=O)oc2c1	i	?	i	i	?	?
COc1ccc(C(=O)NCC(=O)NCC2(N(C)C)CCCCC2)cc1OC	i	i	i	i	nt	?
COCCNC(=O)C/C(C)=N/NC(=O)C(=O)NC1CCCCC1	i	i	i	i	i	i
O=C(Nc1cc(S(=O)(=O)N2CCOCC2)ccc1O)c1ccc(NS(=O)(=O)c2ccc(Cl)s2)cc1	i	?	i	i	i	i
COc1ccccc1N1CCN(C(=O)c2c(-c3ccccc3Cl)noc2C)CC1	i	11.2µM	i	i	?	?
O=C(Nc1ccc(CN2CCOCC2)cc1)c1ccc(-c2cc(Cl)ccc2Cl)o1	i	?	i	i	1.9µM	?
CCCC(C(=O)NC1=NCCS1)c1ccccc1 (stereo unspecified)	i	i	nt	i	i	i
O=C(N/N=C/c1ccc(-c2cccc(C(F)(F)F)c2)o1)c1ccccc1Br	i	?	i	i	i	i
ClCC1NCC(c2ccccc2Cl)c2c1[nH]c1ccccc21 (stereo unspecified)	i	i	nt	i	?	?
Cc1ccc(C)c(-c2[nH]ncc2CN2CCCC(CO)(Cc3ccccc3C)C2)c1 (stereo unspecified)	i	12.6µM	i	i	?	?
Cc1oc(-c2cc(F)cc(F)c2)nc1CN1CCSCC1	i	i	i	i	i	?
COCCN(C(=O)Cc1cccs1)C(C(=O)NC1CCCC1)c1ccc(OC)c(OC)c1 (stereo unspecified)	i	i	i	i	i	i
Cn1cc(CC(=O)N2CCN(c3ccc(Cl)cc3)CC2)c2ccccc21	i	?	i	i	i	12µM
COc1cccc(-c2sc3ccc(OC)cc3c2-c2ccc(O)cc2)c1	i	?	nt	i	?	?
COc1cccc(C(=O)N2CCN(Cc3ccccc3C(F)(F)F)CC2)c1	i	i	i	?	i	1.5µM
Cc1cc2oc(=O)cc(Cn3nnc(-c4ccc(Cl)cc4)n3)c2cc1C(C)C	i	i	i	nt	12µM	?
CCSc1cc(C)nc2c(-c3ccccc3)cnn12	i	10µM	i	i	i	i
O=C(Nc1ccc(-c2cn3ccsc3n2)cc1)c1ccc(F)c(S(=O)(=O)N2CCOCC2)c1	i	5.6µM	i	i	i	9.3µM
COc1ccc(C2C(C(=O)OC(C)C)=C(C)N=c3s/c(=C\c4cccs4)c(=O)n32)cc1 (stereo unspecified)	?	i	i	i	?	?
CC1CN(c2ccc([N+](=O)[O-])c(NCCOc3ccccc3)c2)CC(C)N1 (stereo unspecified)	i	?	i	i	?	i
O=C(CSc1nnc2ccccn12)Nc1ccc2c(c1)OCCO2	i	i	nt	i	i	i
Cc1ccc(NC(=O)CN2c3cccc4cccc(c34)S2(=O)=O)cc1S(=O)(=O)N1CCOCC1	i	11µM	i	i	?	9.3µM
COc1ccc(CCn2c(=N)c(C(=O)NC3CCCC3)cc3c(=O)n4cccc(C)c4nc32)cc1	i	i	i	i	0.828µM	0.522µM
COc1ccccc1NS(=O)(=O)c1cccc(C(=O)N/N=C/c2c(CO)cnc(C)c2O)c1	i	?	nt	?	11.7µM	?
CCOC(=O)c1ccccc1NC(=O)C1CC(=O)N(c2ccccc2)C1 (stereo unspecified)	i	i	i	i	i	?
SMILES	SARS PLpro yeast	HCV inhibitor	NS1 function inh	AMA1-RON2 inh	Pf growth 48h	Pf growth 96h
COC(=O)c1sccc1NC(=O)COc1ccccc1Cl	i	i	i	i	i	?
CCN(CC)S(=O)(=O)c1cc(NC(=O)c2ccc(-n3cncn3)c([N+](=O)[O-])c2)ccc1C	i	11.2µM	i	i	13.1µM	14.7µM
CCCCCCn1c(CN2CCCCC2C)nc2c1c(=O)n(C)c(=O)n2C (stereo unspecified)	i	25µM	i	i	i	?
CCN(CC)C(=O)C1CCCN(Cc2cccc(F)c2)C1 (stereo unspecified)	i	i	i	i	nt	i
CN(C)CCCNC(=O)/C(=C\c1ccc(-c2cccc([N+](=O)[O-])c2)o1)NC(=O)c1ccccc1	i	?	i	i	?	i
CCN(CC)c1cc(C)c2cc(NC(=O)c3ccccc3F)ccc2n1	i	10µM	i	i	10µM	?
CCn1c(-c2ccco2)nc2ccccc21	i	i	i	i	i	i
O=C(NCO)c1cccnc1	nt	i	nt	i	nt	nt
CCN(CC)S(=O)(=O)c1ccc(N2CCN(C)CC2)c(NC(=O)COc2ccc(F)cc2Cl)c1	i	?	nt	?	10µM	?
O=C(CNC(=O)OCc1ccccc1)NC1CCCCCC1	i	i	i	i	i	i
CC(=O)c1c(C)[nH]c(C(=O)OCC(=O)NC(C)c2ccccc2)c1C (stereo unspecified)	nt	nt	nt	i	nt	nt
CN(C(=O)CSc1cc(Cl)ccc1Cl)C1CCS(=O)(=O)C1 (stereo unspecified)	i	i	nt	i	nt	nt
CCOC(=O)c1nnn(CC(=O)N2N=C(c3cccc4ccccc34)CC2c2ccccc2)c1C(=O)OCC (stereo unspecified)	i	i	i	i	9.3µM	?
CCC(=O)N1CCc2cc(S(=O)(=O)CCC(=O)N3CCN(c4ccc(Cl)cc4)CC3)ccc21	i	10µM	i	i	?	i
Cc1ccc(N2CS(=O)(=O)/C(=C/N(C)C)C2=O)cc1	i	i	i	i	2.6µM	i
CCc1ccc(N2C(=O)c3cc(N4CCOCC4)c([N+](=O)[O-])cc3C2=O)cc1	i	i	i	nt	i	7.4µM
C=CC(c1ccccc1)C(C(=O)c1ccccc1)N(C)C (stereo unspecified)	i	i	nt	i	i	?
COc1ccc(Nc2nc3ccc(C)cc3n3cnnc23)cc1Cl	i	nt	i	nt	?	i
Cc1cc(CNC(=O)COc2ccccc2F)c2ccccc2n1	i	25.1µM	i	i	i	i
COc1cc(C(=O)N2CCCCCCC2)ccc1OC1CCN(C(C)=O)CC1	i	i	i	i	?	?
Nc1ccc(C(=O)N2CCN(S(=O)(=O)c3ccc(Br)cc3)CC2)cc1[N+](=O)[O-]	i	i	nt	i	?	8.28µM
COC(=O)C1(C)COP(=O)(Nc2ccc(OC)cc2)OC1 (stereo unspecified)	nt	nt	nt	i	nt	nt
CCN1C(=NCCc2c[nH]c3ccccc23)N[C@@H](c2ccccc2)C(C(=O)OC)=C1C	i	nt	i	nt	13µM	i
COc1ccccc1N1CCN(C(=O)c2cc3cc(C)ccc3[nH]2)CC1	?	i	i	i	?	?
COc1ccc(-c2cc(=O)[nH][nH]2)cc1OC	i	?	i	i	12µM	nt
O=C(Nc1cccc(-c2nn[nH]n2)c1)c1cccs1	i	i	i	i	i	?
COc1cc(CNCC(C)C)cc(Br)c1OCC(=O)Nc1ccccc1	i	?	i	i	9.3µM	10µM
